Experimental findings from PubChem BioAssay (NCATS) are described below.

Inconclusive results are not listed. Active and inactive are the calls of the source. Calls follow the shape of the dose curve; as a rule, active = well fitted curve in the direction sought with a large enough effect; inconclusive = small, poorly fitted or top-dose-only effect, or another doubt; inactive = no such curve, though single readings can be large; an effect the other way counts as inactive or inconclusive.

The nature of test [1]: Primary qHTS for inhibitors of nuclear receptor binding SET domain protein 2 (NSD2) in an isogenic RCH-ACV NSD2 p.E1099K mutant (9B) (AID 1645876). Also: nearly all actives have a fitted effect of over 70% in size. The note with it: RCH-ACV NSD2 E1099K (9B) viability, CellTiter-Glo, 72 h; series mostly up to 44.9 µM. A general note: qHTS replaces the single test concentration by a dilution series.
Test [2] can be described thus: Primary qHTS for inhibitors of nuclear receptor binding SET domain protein 2 (NSD2) in an RCH-ACV wild type WT cells (2C) (AID 1645877). Also: nearly all actives have a fitted effect of over 70% in size. The settings on record: RCH-ACV (leukaemia line) NSD2 WT (2C) viability, CellTiter-Glo, 72 h; series mostly up to 44.9 µM.
Test [3] deals with N-terminal Xaa-Pro-Lys N-methyltransferase 1 (Homo sapiens) (UniProt Q9BV86). The experiment in a line: Confirmatory qHTS for Inhibitors of N-terminal methyltransferase 1 (NTMT1): MTaseGlo Assay (AID 1645874). Also: nearly all actives have a fitted effect of over 65% in size. The settings on record: NTMT1 enzyme, MTase-Glo SAH luminescence; series mostly up to 100 µM. In a few lines:
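Room-temperature NTMT1 reaction, 30 min, with 100 uM SAM and 1 uM SPKRIA substrate; enzyme 125 nM. Read-out: MTase-Glo luminescence, normalized to no-enzyme and DMSO controls.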
Potency is read from the fitted curve at half-maximal effect.

Chain of N-terminal Xaa-Pro-Lys N-methyltransferase 1 (Homo sapiens) (Q9BV86 whole entry, looked up): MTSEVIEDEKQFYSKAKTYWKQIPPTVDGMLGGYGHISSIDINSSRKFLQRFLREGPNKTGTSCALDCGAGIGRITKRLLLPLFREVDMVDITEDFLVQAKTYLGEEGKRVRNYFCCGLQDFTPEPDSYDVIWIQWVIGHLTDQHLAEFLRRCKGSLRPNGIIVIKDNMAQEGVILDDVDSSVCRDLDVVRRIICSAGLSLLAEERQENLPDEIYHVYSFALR

`C=C1C(=O)O[C@@H]2C[C@]3(C)[C@@H](CCC(C)O)[C@@H]3C[C@H]12` (some centres undefined): the figures for the Potency in test [1] and in test [2] were 18.3 µM (active) and 14.5 µM (active), respectively. On to `CCC/C=C\C=C/CCc1cc(O)c([C@@H]2O[C@H](CO)[C@@H](O)[C@H](O)[C@H]2O)c(O)c1C(=O)OC`, for which the Potency result in test [1] and in test [2] was “inactive” each time. Consider `C=C1C(=O)O[C@@H]2[C@H]3C(C)=CC(=O)C3=C(C)[C@@H](OC(=O)/C(C)=C\C)[C@H](O)[C@@H]12`, for which, in test [2], the Potency is 3.58 µM (active). Consider `C/C(=N\N=C(N)N)c1cc(NC(=O)CCCCCCCCC(=O)Nc2cc(/C(C)=N/N=C(N)N)cc(/C(C)=N/N=C(N)N)c2)cc(/C(C)=N/N=C(N)N)c1`, for which the results for the Potency in test [3], in test [1] and in test [2] were 20 µM (active), 11.5 µM (active) and 11.5 µM (active), respectively. Regarding `Cc1ccc(-c2c(C(=O)CCl)n(CCCO)c3ncnc(N)c23)cc1`, the results for the Potency in test [1] and in test [2] were 20.5 µM (active) and 23 µM (active), respectively.

Turning to `C=C1C(=O)O[C@@H]2[C@H]3C(C)=CC(=O)C3=C(C)CC[C@@H]12`, the Potency in test [1] is 2.9 µM (active); in test [2] it was 2.05 µM (active). For `C=C(C)C(=O)OC1CC2(C)OC(=CC2=O)C(=C)CC2OC(=O)C(=C)C12` (centres undefined) the same measures were 0.8 µM (active) and 0.253 µM (active). As for `C=C1C(=O)O[C@H]2C3=C(C)CCC[C@]3(C)C(=O)C[C@@H]12`, the results for the Potency in test [1] and in test [2] were 1.83 µM (active) and 1.29 µM (active), respectively. Turning to `Cn1ccc(NC(=O)c2cc(Oc3ccc(C(=O)N4CCC4)c(F)c3)c3c(c2)OC(C)(C)C3)n1`, the Potency result in test [1] and in test [2] was “inactive” throughout. In the case of `CC1OC2OC(=O)C3(C)CC4C5(CO5)C5=CC(=O)OC(C)(C)C5=CC(=O)C4(C)C(C1=O)C23` (centres undefined), the Potency in test [2] is 8.93 µM (active).
